# Measurements from paper PMC7862700, “An all-to-all approach to the identification of sequence-specific readers for epigenetic DNA modifications on cytosine”.
# What was measured:
# Assay in all cases: DAPPL (digital affinity profiling via proximity ligation, sequencing); 10 mM Tris-HCl pH 7.5, 50 mM NaCl, 1 mM DTT, 4% glycerol, room temperature, 30 min; GST-TFs on glutathione beads, 16-mer random dsDNA library, 0.1% formaldehyde crosslink after washing; high values mean tight binding
# FLI1 = molecular target: T1, FLI1 (Homo sapiens, UniProt Q01543 1-452); details: protein: recombinant; tags: N-terminal GST; dsDNA, one strand shown
# T1 sequence: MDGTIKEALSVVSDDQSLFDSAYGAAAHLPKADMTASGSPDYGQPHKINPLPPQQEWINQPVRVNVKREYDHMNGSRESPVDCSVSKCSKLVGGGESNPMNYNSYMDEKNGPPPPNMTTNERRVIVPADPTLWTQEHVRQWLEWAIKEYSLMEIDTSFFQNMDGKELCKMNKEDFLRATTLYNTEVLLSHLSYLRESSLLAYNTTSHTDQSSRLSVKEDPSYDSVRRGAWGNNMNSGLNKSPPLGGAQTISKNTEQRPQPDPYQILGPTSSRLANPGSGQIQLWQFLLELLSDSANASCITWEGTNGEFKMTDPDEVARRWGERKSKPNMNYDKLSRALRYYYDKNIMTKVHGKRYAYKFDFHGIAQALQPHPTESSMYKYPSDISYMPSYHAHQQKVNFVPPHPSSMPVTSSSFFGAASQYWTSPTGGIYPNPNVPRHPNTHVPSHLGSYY
# Summary of the method: (§1)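 GST fusions of human transcription factors were expressed in yeast and captured with glutathione beads. Once given DNA barcodes and pooled alongside a tag-only sample, they were incubated for 30 min at room temperature with 200 nmole of a random double-stranded 16-mer DNA library in Tris/NaCl/DTT/glycerol buffer, then washed, crosslinked (0.1% formaldehyde), proximity-ligated, PCR-amplified and sequenced on an Illumina NextSeq500. The binding signal of each hexamer is its read frequency for a factor divided by its frequency for the tag-only sample.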
# ELK1 = molecular target: T2, ELK1 (Homo sapiens, UniProt P19419 1-428); details: protein: recombinant; tags: N-terminal GST; dsDNA, one strand shown
# T2 sequence: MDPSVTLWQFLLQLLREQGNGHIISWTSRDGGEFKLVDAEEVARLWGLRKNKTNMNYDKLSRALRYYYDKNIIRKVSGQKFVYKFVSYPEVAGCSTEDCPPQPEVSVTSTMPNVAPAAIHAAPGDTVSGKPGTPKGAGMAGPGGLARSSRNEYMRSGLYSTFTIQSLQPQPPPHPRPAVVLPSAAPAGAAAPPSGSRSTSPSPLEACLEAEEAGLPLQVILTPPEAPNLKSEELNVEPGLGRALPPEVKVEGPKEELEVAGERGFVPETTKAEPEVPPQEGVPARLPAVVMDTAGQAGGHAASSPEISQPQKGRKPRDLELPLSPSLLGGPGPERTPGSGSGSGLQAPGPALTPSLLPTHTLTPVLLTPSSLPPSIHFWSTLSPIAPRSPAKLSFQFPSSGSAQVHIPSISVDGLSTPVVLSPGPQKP
# Summary of the method: as §1
# GABPA = molecular target: T3, GABPA (Homo sapiens, UniProt Q06546 1-454); details: protein: recombinant; tags: N-terminal GST; dsDNA, one strand shown
# T3 sequence: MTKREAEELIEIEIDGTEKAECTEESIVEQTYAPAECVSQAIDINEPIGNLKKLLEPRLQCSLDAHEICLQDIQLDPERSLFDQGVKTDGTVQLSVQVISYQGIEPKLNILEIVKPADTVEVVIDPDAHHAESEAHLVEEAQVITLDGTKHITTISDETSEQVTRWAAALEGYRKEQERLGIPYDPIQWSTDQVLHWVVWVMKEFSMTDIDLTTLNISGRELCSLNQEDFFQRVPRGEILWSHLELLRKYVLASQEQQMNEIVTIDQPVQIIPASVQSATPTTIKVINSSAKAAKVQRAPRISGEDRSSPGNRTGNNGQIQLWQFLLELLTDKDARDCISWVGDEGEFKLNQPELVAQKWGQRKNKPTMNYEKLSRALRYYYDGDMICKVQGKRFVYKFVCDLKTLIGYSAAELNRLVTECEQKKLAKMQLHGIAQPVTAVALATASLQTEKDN
# Summary of the method: as §1
# ERG = molecular target: T4, ERG (Homo sapiens, UniProt P11308 1-479); details: protein: recombinant; tags: N-terminal GST; dsDNA, one strand shown
# T4 sequence: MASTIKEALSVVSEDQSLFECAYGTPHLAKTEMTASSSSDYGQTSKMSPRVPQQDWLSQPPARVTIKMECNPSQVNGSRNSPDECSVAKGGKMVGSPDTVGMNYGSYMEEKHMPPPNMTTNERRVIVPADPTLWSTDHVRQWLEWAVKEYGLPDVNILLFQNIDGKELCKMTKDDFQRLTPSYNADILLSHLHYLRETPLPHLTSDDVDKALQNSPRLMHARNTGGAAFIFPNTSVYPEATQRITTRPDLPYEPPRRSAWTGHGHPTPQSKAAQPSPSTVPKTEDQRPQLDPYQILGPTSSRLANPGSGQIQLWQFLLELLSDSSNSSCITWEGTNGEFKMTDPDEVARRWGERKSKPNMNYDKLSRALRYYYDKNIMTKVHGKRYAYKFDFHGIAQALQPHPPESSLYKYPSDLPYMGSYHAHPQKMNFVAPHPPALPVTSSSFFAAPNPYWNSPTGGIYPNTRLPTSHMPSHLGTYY
# Summary of the method: as §1
# ELF1 = ELF1 (Homo sapiens, UniProt P32519 1-619); details: protein: recombinant; tags: N-terminal GST; dsDNA, one strand shown
# Sequence of ELF1 (P32519 whole entry): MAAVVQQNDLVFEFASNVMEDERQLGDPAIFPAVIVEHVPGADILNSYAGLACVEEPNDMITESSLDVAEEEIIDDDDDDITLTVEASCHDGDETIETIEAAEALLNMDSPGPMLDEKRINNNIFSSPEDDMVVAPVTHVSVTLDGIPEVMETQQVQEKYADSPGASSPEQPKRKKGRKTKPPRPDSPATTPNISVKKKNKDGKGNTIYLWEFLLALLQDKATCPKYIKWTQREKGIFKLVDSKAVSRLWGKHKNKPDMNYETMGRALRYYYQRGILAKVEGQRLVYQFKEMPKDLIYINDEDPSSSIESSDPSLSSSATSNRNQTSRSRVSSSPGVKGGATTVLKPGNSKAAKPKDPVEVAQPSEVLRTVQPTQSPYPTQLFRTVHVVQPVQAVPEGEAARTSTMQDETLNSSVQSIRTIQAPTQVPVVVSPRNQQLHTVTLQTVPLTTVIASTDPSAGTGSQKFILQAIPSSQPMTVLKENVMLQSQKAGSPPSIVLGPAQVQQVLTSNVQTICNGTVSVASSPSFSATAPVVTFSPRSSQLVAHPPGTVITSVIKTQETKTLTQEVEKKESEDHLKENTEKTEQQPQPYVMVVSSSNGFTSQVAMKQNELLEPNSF
# Summary of the method: as §1
# EHF = molecular target: T5, EHF (Homo sapiens, UniProt Q9NZC4 1-300); details: protein: recombinant; tags: N-terminal GST; dsDNA, one strand shown
# T5 sequence: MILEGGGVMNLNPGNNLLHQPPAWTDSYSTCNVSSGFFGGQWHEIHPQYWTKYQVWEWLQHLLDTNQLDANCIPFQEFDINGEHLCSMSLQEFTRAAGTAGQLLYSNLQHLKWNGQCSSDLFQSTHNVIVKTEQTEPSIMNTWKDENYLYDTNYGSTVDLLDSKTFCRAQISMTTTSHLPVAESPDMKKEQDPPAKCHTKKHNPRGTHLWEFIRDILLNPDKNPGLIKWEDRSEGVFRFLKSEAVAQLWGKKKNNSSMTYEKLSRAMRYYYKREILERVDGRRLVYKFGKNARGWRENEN
# Summary of the method: as §1
# SPI1 = SPI1 (Homo sapiens, UniProt P17947 1-270); details: protein: recombinant; tags: N-terminal GST; dsDNA, one strand shown
# Summary of the method: as §1
# SPIB = SPIB (Homo sapiens, UniProt Q01892 1-262); details: protein: recombinant; tags: N-terminal GST; dsDNA, one strand shown
# Sequence of SPIB (Q01892 whole entry): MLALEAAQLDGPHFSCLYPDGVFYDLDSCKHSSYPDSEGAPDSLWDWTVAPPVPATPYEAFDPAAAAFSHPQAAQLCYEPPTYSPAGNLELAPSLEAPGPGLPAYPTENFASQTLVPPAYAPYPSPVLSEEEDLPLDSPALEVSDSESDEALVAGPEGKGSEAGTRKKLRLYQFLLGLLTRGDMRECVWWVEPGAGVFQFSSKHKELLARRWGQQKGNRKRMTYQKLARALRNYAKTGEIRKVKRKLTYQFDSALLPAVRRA
# Summary of the method: as §1
# ELK3 = molecular target: T6, ELK3 (Homo sapiens, UniProt P41970 1-407); details: protein: recombinant; tags: N-terminal GST; dsDNA, one strand shown
# T6 sequence: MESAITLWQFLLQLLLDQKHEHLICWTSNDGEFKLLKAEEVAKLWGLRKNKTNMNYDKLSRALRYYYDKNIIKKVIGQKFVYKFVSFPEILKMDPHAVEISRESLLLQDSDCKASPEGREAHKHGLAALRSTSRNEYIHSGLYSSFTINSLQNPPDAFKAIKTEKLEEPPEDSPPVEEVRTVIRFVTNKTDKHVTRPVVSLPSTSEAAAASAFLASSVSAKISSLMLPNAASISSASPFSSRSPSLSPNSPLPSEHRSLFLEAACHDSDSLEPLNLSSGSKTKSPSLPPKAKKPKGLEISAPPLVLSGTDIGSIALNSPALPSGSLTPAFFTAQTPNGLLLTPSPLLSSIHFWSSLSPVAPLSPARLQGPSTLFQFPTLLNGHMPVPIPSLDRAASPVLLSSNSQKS
# Summary of the method: as §1
# FEV = molecular target: T7, FEV (Homo sapiens, UniProt Q99581 1-238); details: protein: recombinant; tags: N-terminal GST; dsDNA, one strand shown
# T7 sequence: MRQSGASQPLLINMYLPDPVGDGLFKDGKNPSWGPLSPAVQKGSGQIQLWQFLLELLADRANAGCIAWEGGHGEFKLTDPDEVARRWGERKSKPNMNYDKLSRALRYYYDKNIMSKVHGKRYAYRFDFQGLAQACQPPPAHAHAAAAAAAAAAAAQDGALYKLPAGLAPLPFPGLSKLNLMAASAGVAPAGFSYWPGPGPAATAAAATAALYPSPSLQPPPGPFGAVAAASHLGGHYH
# Summary of the method: as §1
# ETV5 = ETV5 (Homo sapiens, UniProt P41161 1-510); details: protein: recombinant; tags: N-terminal GST; dsDNA, one strand shown
# Sequence of ETV5 (P41161 whole entry): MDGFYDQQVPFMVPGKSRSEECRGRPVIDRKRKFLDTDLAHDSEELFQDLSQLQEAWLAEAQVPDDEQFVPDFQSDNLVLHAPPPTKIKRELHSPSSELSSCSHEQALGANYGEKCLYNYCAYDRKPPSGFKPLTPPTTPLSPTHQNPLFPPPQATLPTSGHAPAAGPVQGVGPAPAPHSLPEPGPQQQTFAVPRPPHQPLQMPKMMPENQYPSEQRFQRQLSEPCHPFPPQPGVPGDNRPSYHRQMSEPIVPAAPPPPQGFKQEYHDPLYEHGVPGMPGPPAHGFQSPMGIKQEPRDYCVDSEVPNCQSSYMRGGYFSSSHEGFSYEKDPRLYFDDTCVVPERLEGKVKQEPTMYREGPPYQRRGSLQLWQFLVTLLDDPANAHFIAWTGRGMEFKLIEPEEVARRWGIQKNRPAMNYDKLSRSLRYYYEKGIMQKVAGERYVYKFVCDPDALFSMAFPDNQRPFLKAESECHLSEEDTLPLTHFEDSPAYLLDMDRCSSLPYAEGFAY
# Summary of the method: as §1
# HSF1 = HSF1 (Homo sapiens, UniProt Q00613 1-529); details: protein: recombinant; tags: N-terminal GST; chain copies: 3; dsDNA, one strand shown
# Sequence of HSF1 (Q00613 whole entry): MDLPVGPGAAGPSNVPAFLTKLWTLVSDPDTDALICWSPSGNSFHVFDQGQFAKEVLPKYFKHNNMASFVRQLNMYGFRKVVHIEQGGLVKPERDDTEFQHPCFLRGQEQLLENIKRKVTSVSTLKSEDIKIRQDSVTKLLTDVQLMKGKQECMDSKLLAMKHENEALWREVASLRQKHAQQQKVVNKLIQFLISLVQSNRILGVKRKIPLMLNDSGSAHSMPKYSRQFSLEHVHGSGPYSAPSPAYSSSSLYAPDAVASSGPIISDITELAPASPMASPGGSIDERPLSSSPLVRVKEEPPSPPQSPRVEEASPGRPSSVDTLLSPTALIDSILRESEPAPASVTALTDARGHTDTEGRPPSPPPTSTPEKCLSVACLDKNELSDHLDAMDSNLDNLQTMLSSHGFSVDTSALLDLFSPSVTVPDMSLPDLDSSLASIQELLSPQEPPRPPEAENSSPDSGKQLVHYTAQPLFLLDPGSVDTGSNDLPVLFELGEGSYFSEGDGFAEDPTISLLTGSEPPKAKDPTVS
# Summary of the method: as §1
# SPIC = molecular target: T8, SPIC (Homo sapiens, UniProt Q8N5J4 1-248); details: protein: recombinant; tags: N-terminal GST; dsDNA, one strand shown
# T8 sequence: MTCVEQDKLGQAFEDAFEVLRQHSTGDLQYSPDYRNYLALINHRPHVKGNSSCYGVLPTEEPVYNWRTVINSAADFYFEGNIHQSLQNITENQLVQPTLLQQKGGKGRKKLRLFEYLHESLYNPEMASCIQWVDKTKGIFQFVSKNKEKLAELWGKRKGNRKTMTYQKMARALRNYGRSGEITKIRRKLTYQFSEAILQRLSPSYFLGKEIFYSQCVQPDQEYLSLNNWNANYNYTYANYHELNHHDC
# Summary of the method: as §1
# ELF4 = ELF4 (Homo sapiens, UniProt Q99607 1-663); details: protein: recombinant; tags: N-terminal GST; dsDNA, one strand shown
# Sequence of ELF4 (Q99607 whole entry): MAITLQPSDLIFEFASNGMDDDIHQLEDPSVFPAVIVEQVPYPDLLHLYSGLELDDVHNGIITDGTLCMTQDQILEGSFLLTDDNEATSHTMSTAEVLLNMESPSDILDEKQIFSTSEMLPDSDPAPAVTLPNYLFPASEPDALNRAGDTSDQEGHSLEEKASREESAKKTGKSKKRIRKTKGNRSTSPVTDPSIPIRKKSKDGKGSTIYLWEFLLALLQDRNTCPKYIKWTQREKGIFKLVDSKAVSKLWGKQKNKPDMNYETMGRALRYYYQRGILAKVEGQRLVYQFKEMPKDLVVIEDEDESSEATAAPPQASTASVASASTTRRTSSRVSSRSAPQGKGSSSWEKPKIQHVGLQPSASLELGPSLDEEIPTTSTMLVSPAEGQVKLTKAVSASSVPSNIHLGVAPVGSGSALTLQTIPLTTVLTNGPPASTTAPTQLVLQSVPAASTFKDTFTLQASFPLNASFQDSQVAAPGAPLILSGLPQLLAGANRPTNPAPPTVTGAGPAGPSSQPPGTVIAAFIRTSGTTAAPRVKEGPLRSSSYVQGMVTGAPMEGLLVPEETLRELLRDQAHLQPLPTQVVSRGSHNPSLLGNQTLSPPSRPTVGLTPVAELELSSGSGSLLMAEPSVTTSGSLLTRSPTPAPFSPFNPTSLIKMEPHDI
# Summary of the method: as §1
# ELK4 = molecular target: T9, ELK4 (Homo sapiens, UniProt P28324-2 1-405); details: protein: recombinant; tags: N-terminal GST; dsDNA, one strand shown
# T9 sequence: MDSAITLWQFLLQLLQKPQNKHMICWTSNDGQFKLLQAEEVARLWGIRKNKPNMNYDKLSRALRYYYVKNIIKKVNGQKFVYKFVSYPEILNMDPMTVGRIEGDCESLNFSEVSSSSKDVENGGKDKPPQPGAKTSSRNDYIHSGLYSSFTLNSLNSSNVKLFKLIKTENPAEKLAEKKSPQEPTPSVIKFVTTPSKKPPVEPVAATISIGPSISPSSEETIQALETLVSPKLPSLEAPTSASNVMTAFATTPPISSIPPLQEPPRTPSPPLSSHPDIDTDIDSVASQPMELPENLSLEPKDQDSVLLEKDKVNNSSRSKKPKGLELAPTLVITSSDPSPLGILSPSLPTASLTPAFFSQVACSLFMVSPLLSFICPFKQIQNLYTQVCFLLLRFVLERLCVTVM
# Summary of the method: as §1
# ETV2 = molecular target: T10, ETV2 (Homo sapiens, UniProt O00321 1-342); details: protein: recombinant; tags: N-terminal GST; dsDNA, one strand shown
# T10 sequence: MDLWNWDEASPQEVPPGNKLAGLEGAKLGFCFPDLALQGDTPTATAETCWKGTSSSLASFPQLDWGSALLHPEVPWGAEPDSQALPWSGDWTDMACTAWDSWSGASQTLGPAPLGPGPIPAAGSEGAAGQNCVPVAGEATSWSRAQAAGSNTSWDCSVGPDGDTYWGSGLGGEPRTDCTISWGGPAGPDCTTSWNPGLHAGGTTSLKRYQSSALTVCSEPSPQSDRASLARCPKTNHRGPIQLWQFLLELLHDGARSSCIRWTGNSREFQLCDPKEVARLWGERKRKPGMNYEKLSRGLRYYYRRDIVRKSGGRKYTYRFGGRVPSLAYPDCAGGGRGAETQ
# Summary of the method: as §1
# ELF3 = molecular target: T11, ELF3 (Homo sapiens, UniProt P78545 1-371); details: protein: recombinant; tags: N-terminal GST; dsDNA, one strand shown
# T11 sequence: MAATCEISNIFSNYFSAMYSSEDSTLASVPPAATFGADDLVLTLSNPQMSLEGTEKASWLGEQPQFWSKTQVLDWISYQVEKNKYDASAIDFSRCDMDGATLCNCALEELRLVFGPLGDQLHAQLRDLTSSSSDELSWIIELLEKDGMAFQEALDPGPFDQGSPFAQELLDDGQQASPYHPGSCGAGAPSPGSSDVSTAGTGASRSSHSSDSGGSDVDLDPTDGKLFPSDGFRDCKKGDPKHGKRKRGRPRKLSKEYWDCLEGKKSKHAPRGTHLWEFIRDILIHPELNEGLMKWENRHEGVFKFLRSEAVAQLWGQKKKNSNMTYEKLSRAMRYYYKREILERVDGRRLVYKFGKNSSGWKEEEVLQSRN
# Summary of the method: as §1
# CRX = CRX (Homo sapiens, UniProt O43186 1-299); details: protein: recombinant; tags: N-terminal GST; dsDNA, one strand shown
# Sequence of CRX (O43186 whole entry): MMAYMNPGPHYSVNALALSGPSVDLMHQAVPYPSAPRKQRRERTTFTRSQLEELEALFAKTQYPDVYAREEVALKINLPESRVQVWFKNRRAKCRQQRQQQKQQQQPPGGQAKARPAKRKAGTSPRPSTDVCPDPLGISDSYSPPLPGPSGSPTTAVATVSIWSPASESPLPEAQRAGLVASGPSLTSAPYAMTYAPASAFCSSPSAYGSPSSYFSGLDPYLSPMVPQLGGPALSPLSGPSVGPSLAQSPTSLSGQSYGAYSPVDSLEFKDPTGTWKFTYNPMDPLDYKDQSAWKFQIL
# Summary of the method: as §1
# ETV1 = ETV1 (Homo sapiens, UniProt P50549 1-477); details: protein: recombinant; tags: N-terminal GST; dsDNA, one strand shown
# Sequence of ETV1 (P50549 whole entry): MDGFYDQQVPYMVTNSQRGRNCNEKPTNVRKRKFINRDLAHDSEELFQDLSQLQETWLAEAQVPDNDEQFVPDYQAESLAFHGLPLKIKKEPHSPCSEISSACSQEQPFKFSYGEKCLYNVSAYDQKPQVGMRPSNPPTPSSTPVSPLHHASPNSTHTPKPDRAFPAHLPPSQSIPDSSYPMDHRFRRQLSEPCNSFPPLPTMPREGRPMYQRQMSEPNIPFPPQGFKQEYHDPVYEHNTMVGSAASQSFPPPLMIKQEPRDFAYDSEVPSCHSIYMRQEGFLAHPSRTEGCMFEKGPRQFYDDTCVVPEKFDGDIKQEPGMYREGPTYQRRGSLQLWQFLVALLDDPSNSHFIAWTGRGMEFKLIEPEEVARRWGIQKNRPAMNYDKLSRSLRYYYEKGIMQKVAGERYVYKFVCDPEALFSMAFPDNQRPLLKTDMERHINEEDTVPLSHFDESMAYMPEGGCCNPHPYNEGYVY
# Summary of the method: as §1
sequence,measurement,setting,value
AAAAAC,binding signal,FLI1,"1.31 fold enrichment (6-mer frequency, TF over GST control)"
same,binding signal,ELK1,"1.12 fold enrichment (6-mer frequency, TF over GST control)"
same,binding signal,GABPA,"1.26 fold enrichment (6-mer frequency, TF over GST control)"
same,binding signal,ERG,"1.26 fold enrichment (6-mer frequency, TF over GST control)"
same,binding signal,ELF1,"1.23 fold enrichment (6-mer frequency, TF over GST control)"
same,binding signal,EHF,"1.28 fold enrichment (6-mer frequency, TF over GST control)"
same,binding signal,SPI1,"1.46 fold enrichment (6-mer frequency, TF over GST control)"
same,binding signal,SPIB,"1.24 fold enrichment (6-mer frequency, TF over GST control)"
same,binding signal,ELK3,"1.31 fold enrichment (6-mer frequency, TF over GST control)"
same,binding signal,FEV,"1.28 fold enrichment (6-mer frequency, TF over GST control)"
same,binding signal,ETV5,"1.26 fold enrichment (6-mer frequency, TF over GST control)"
same,binding signal,HSF1,"1.19 fold enrichment (6-mer frequency, TF over GST control)"
same,binding signal,SPIC,"1.27 fold enrichment (6-mer frequency, TF over GST control)"
same,binding signal,ELF4,"1.31 fold enrichment (6-mer frequency, TF over GST control)"
same,binding signal,ELK4,"1.14 fold enrichment (6-mer frequency, TF over GST control)"
same,binding signal,ETV2,"1.32 fold enrichment (6-mer frequency, TF over GST control)"
same,binding signal,ELF3,"1.3 fold enrichment (6-mer frequency, TF over GST control)"
same,binding signal,CRX,"1.16 fold enrichment (6-mer frequency, TF over GST control)"
same,binding signal,ETV1,"1.27 fold enrichment (6-mer frequency, TF over GST control)"
